hcDAF12 agonist: activates DAF-12 receptor from parasite H. contortus | activation, % at 6.8 µM | HEK293 hcDAF-12 lit1-tk-luc reporter, luminescence; 0% DMSO, 100% Δ7-dafachronic acid | AID 652067 | 1.4% of 370,000 active;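 active = activation above the mean of all tested compounds plus 3 SD, cut at about 5.5% in these data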;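 also: 100% = response to 3 µM Δ7-dafachronic acid high control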
ssDAF12 agonist: S. stercoralis DAF-12 activation, primary screen; 1% of 370,000 active; activation, % at 6.8 µM; HEK293 ssDAF-12/GRIP1 lit1-tk-luc reporter, luminescence; % of 3 µM dafachronic acid response;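 active = activation above the mean over all tested compounds plus 3 SD, cut at about 0.9% in these data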;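 also: 0% = DMSO-only wells and 100% = 3 µM delta7-dafachronic acid wells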
hgDAF-12 ag: activates the H. glycines DAF-12 receptor ligand-binding domain. HEK293 GAL4-hgDAF12 UAS-luciferase reporter, agonist luminescence; normalized to butyrate control. activation, % at 6.8 µM. 1.8% of 370,000 active. AID 687014;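 active = activation above a cutoff set at the mean of all screened compounds plus 3 SD, cut at about 10% in these data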;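 also: 0% = DMSO wells and 100% = sodium butyrate wells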
DAX1 inh-1: blocks DAX1 repression of SF-1 activated StAR promoter; HEK293T StAR-luciferase reporter, SF-1/DAX-1 repression relief; inhibition, % at 6.8 µM; 1.1% of 370,000 active;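 active = inhibition above the mean over all tested compounds plus 3 SD, cut at about 3.6% in these data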;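 also: 0% = DAX-1 cells with DMSO and 100% = cells lacking DAX-1 with DMSO; higher inhibition means more luminescence from relief of DAX-1 repression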
DAX1 inh-2: inhibitors of human orphan nuclear receptor DAX1 (NR0B1). inhibition, % at 6.75 µM. HEK293 Gal4-DAX1 luciferase reporter, luminescence. AID 504766. P51843. 0.99% of 340,000 active;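 active = inhibition above the mean over all tested compounds plus 3 SD, cut at about 4.2% in these data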;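 also: 0% = DAX1-transfected cells with DMSO and 100% = empty-vector control cells with DMSO; inhibition shows as a rise in luminescence from relieved DAX1 repression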
Target sequence (P51843 207-470 limits assumed): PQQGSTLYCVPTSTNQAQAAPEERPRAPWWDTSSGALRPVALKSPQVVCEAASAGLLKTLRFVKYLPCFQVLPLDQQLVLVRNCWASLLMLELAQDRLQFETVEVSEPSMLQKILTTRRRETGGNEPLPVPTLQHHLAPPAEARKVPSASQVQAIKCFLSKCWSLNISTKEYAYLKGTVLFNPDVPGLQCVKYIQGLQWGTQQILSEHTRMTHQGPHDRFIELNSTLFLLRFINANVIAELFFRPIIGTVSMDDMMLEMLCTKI
LXRb hcDAF ctr: activates human LXR-beta, counter-screen for hcDAF-12 agonists. shares compounds with hcDAF12 agonist. 3,400 tested, under 10 active. HEK293 Gal4-LXR tk-luc reporter, luminescence, 24 h; normalized: DMSO 0%, positive control 100%. activation, % at 6.8 µM. AID 743027;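 active = mean percent activation of the reporter above a cutoff set as the average over tested compounds plus their standard deviation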
hcDAF12 conf: hcDAF-12 agonism, confirmation assay; shares compounds with hcDAF12 agonist; HEK293 hcDAF-12 lit1-tk-luc reporter, luminescence; % of Δ7-dafachronic acid response; activation, % at 6.8 µM; 61% of 3,400 active;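 active = mean activation across triplicate tests above the threshold derived from the earlier primary screen, cut at about 5.5% in these data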;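 also: 0% = DMSO only wells and 100% = 3 µM Δ7-dafachronic acid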
* hit, by the source's call; . = no result shown. This is a sample that favours compounds with a hit; in the whole collection about 4.1% have one here.

SMILES	hcDAF12 agonist	ssDAF12 agonist	hgDAF-12 ag	DAX1 inh-1	DAX1 inh-2	LXRb hcDAF ctr	hcDAF12 conf
Cn1c2ccc(F)cc2c2nc3ccccc3nc21	7.1*	1	3	0	2	0	8.3*
CC1=C(C(=O)N(C(C)C)C(C)C)CC(CC(=O)NCCN2CCOCC2)C(=O)N1Cc1ccccc1 (configuration not stated)	0	-1	0	0	0	.	.
c1ccc(-c2noc(-c3cccc4ccccc34)n2)cc1	17*	2.9*	12*	3.7*	3	1	16*
NC(=O)c1ccccc1OCC(=O)N1CCc2ccccc2C1	-2	-1	3	-1	0	.	.
Nc1cccc(C2=Nc3cccc4cccc(c34)N2)c1	8.5*	0	4	1	0	0	5.7*
O=C(Nc1ccccc1C(=O)O)c1ccc2ccccc2n1	5	0	6	2	0	.	.
CCCn1c(/C=C/c2ccccc2)nc2ccccc21	6.6*	0	11*	3.6*	1	1	7.9*
Cc1ccc2sc(-c3ccc(NC(=O)CCN4C(=O)c5ccccc5C4=O)cc3)nc2c1	10.0*	1	9	2	.	2	9.0*
CC(=O)Nc1ccc(NC(=O)CCN2C(=O)c3ccccc3C2=O)cc1	-2	-1	2	1	0	.	.
N/C(=N\OC(=O)c1cccc2ccccc12)c1ccncc1	7.5*	2.3*	4	0	3	0	4
c1cncc(-c2noc(-c3cccc4ccccc34)n2)c1	7.0*	1.2*	9	0	2	1	16*
O=C(N/N=C/c1ccccc1)C1CCCN1C(=O)c1cc([N+](=O)[O-])cc([N+](=O)[O-])c1 (configuration not stated)	2	-1	1	-2	0	.	.
Cc1ccccc1C(=O)Nc1ccc2c(c1)OCO2	6.8*	0	13*	3	-1	2	5
Cn1c2ccc(F)cc2c2nnc(SCCN3CCCCC3)nc21	8.2*	1.1*	5	1	2	0	6.9*
Cc1c(C(=O)N2CCc3ccccc3C2)sc2nc(-c3ccccc3)cn12	-1	-1	1	0	-1	.	.
CC(=O)Nc1sc2c(c1-c1nc3ccccc3s1)CNC2	16*	1.6*	2	.	.	0	9.8*
Cn1c(=O)c(/C=C/c2ccc(F)cc2)nc2ccccc21	10.0*	0	7	1	1	0	9.9*
Nc1cc2c(cc1Br)[nH]c(=O)c1ccccc12	3	-1	0	-1	1	.	.
Cc1sc2ncnc(N/N=C/c3ccccc3O)c2c1C	7.2*	0	7	0	-4	0	0
Nc1cc2[nH]c(=O)c3ccccc3c2cc1Br	9.7*	1.1*	3	3.7*	2	0	9.3*
CN1CCC/C1=C/C=C1\SC(=S)NC1=O	7.0*	-1	1	1	3	0	3
CCNC(=O)C1(C)CCCN(Cc2ccccc2-c2ccccc2)C1 (configuration not stated)	-1	-1	1	0	.	.	.
O=C(/C=C/c1c(F)cccc1Cl)Nc1cccnc1	7.1*	1	11*	1	3	1	6.8*
N/C(Cc1ccccc1)=N\OC(=O)c1cccc2ccccc12	4	-1	4	0	-1	.	.
Cc1ccc(-n2ncc(Cl)c2C(=O)NC2CC2)cc1	8.8*	0	11*	2	2	0	5.6*
SMILES	hcDAF12 agonist	ssDAF12 agonist	hgDAF-12 ag	DAX1 inh-1	DAX1 inh-2	LXRb hcDAF ctr	hcDAF12 conf
Cc1ccc(Cl)c2c(N=Nc3ccccc3)c(O)[nH]c12	7.7*	0.9*	6	1	6.3*	1	10*
O=C(Nc1nnc(C2CC2)s1)c1cccnc1Oc1ccc(Cl)cc1	0	-1	-1	-1	0	.	.
COc1ccccc1N1CCN(C(=O)c2ccc3ncsc3c2)CC1	-1	-2	1	-2	-3	.	.
Cc1ccccc1C(=O)O/N=C(\N)c1ccccc1	10*	0.9*	8	3	4	2	25*
CC(C)N=C1NN=C(c2cccs2)CS1	8.6*	1.4*	12*	3	2	1	11*
COC(=O)C[C@@H]1CC[C@H]2[C@@H](COc3ccc(NC(=O)Nc4cccc(F)c4)cc3C(=O)N2C)O1	2	-1	1	-1	.	.	.
Fc1cccc(Cc2c(-c3cccc(Br)c3)nc3c(Cl)cc(C(F)(F)F)cn23)c1	6.6*	0	1	0	.	0	1
O=C(O)COc1ccccc1/C=N/NC(=O)c1cc2ccccc2cc1O	11*	2.7*	10	2	0	0	5
C=C(C)Cn1c(SCC(=O)NN=Cc2c(O)ccc3ccccc23)nnc1-c1ccc(Br)cc1	-4	-2	1	-5	.	.	.
Cc1ccc(C(=O)COC(=O)c2cccs2)cc1	7.0*	1	9	4.5*	2	1	5
O=C(C1CCCCC1)N1C[C@H](n2cc(C3CC3)nn2)[C@@H](O)C[C@@H]1c1ccc(Cl)cc1	-1	-1	2	1	1	.	.
COc1ccc(NC(=O)Nc2cccc3c2O[C@H](CN(C)C(=O)Nc2c(C)noc2C)[C@@H](C)CN([C@H](C)CO)C3=O)cc1	7.0*	-1	1	0	2	0	0
CC(C)c1cc(Cn2c3ccccc3c(=O)n2C(C)CBr)on1 (configuration not stated)	2	0	4	0	.	.	.
O=C(Nc1ccc2c(c1)OCCO2)c1oc2ccccc2c1NC(=O)C1CC1	-1	-2	-2	1	-1	.	.
Cc1cc(C)c(C#N)c(SCc2ccc(F)cc2)n1	0	-1	-4	0	0	.	.
COc1ccc(C(=O)/C=C/Nc2ccccn2)c(OC)c1	3	1	9	3	.	.	.
COc1ccc(-c2oc3ccccc3c2C(=O)OCc2ccccc2OC)cc1	-2	-1	0	0	0	.	.
COc1ccc(C2=Nc3cccc4cccc(c34)N2)cc1	3	0	4	1	0	.	.
COc1ccc(-n2nnnc2SCc2nc3ccccc3s2)cc1	8.1*	1.1*	9	1	1	1	11*
N/C(=N\OC(=O)c1cccc2ccccc12)c1ccc(Br)cc1	8.9*	2.2*	-1	0	-2	0	4
CCCC(NC(=O)c1ccc(Br)o1)c1nc2ccccc2[nH]1 (configuration not stated)	0	-2	2	0	0	.	.
CN1/C(=C/C(=O)c2cccs2)Sc2ccccc21	22*	4.5*	18*	4.4*	1	2	24*
